Screening data: PubChem BioAssay, National Center for Advancing Translational Sciences (NCATS)
PKM2 activator: increases activity of human pyruvate kinase M2; P14618; Potency, µM (highest dose often 57.5 µM), actives largely listed as activators; 260,000 tested, 0.34% active; purified PKM2, Kinase-Glo ATP luminescence, activation; response scale: 0% is enzyme alone, no compound; also: nearly all actives have a fitted effect of over 55% in size
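Purified hPK-M2 (>95% pure) converted ADP (0.1 mM final) to ATP with 0.5 mM PEP in 50 mM imidazole pH7.2, KCl, MgCl2, Tween 20, BSA; 1 h at room temperature. ATP detected by Kinase-Glo luminescence.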
IL-2 act: activates IL-2 in a cell-based reporter assay; IL-2 activation reporter assay, cell-based qHTS; stimulated with anti-CD3/CD4/CD28 beads; in transgenic mouse T cells; activation, % (series mostly up to about 46 µM); 360,000 tested, 0.065% active; AID 652025; in the data active = activation above about 50%; inconclusive = mostly about 30% to 49%
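Unstimulated transgenic mouse T cells, 750 per well, received compound and, after 60 minutes, anti-CD3/anti-CD4 bead plus anti-CD28 stimulation. EGFP and DsRed were quantified after 18 hours.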
ClpP mod: qHTS Assay for Activators of ClpP; purified B. subtilis ClpP, FRET peptide cleavage, 20 min; 340,000 tested, 1.9% active; Potency, µM (series often up to 57.5 µM); ATP-dependent Clp protease proteolytic subunit (Bacillus subtilis (strain 168)), P80244; active = well fitted falling curve with a large enough effect; inconclusive = small, poorly fitted or top-dose-only effect; inactive = no such curve, though single readings can be large or run the other way; also: the source files actives as falling curves though it sought activators and does not explain the sign; nearly all actives have a fitted effect of over 65% in size
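Purified B. subtilis ClpP, 10 microg/mL final in Tris/HCl pH8 with KCl, BSA, glycerol and Tween-20, cleaved an Abz/nitrotyrosine-quenched decapeptide. Fluorescence (ex 320, em 430) was read at 0 and 20 min at room temperature. Delta was normalized to 5.8 microM ADEP and DMSO/no-enzyme controls.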
NPSR antagonist: neuropeptide S receptor (human) antagonism, cAMP. Potency, µM (titrated, usually from 38.3 µM), actives largely listed as inhibitors. Q6W5P4. 220,000 tested, 1% active. CHO-NPSR cells, cAMP TR-FRET, antagonist mode; also: nearly all actives have a fitted effect of over 50% in size
Large screens that a line does not name were inactive. Compounds with a hit are over-represented: about 2% of the library has one in this group of screens. Unless noted, calls follow the shape of the dose curve; as a rule, active = well fitted curve in the direction sought with a large enough effect; inconclusive = small, poorly fitted or top-dose-only effect, or another doubt; inactive = no such curve, though single readings can be large; an effect the other way counts as inactive or inconclusive.

CC(NCc1ccc(S(N)(=O)=O)cc1)C(=O)N1c2ccccc2CC1C (stereo unspecified)	none
CCCNC(=O)C1(C)CCN1C(=O)c1ccccc1CCc1ccccc1 (stereo unspecified)	none (no result: PKM2 activator, NPSR antagonist)
COc1ccc(CNc2nc3ccccc3c3nc(-c4ccccc4)nn23)cc1	ClpP mod 28µM (no result: PKM2 activator, IL-2 act, NPSR antagonist)
CCN(CC)c1nn2c(=O)c(C(=O)NCc3ccc(N(C)C)cc3)cnc2s1	none (no result: PKM2 activator, IL-2 act, NPSR antagonist)
Cc1ccc(S(=O)(=O)N2CCC(C(=O)NCCN3CCOCC3)CC2)cc1	none (no result: PKM2 activator, NPSR antagonist)
FC(F)(F)c1cccc(N2CCN(C3CC4CCC3C4)CC2)c1 (stereo unspecified)	none (no result: NPSR antagonist)
Fc1cccc2sc(Nc3nnc(-c4ccco4)o3)nc12	ClpP mod 25.1µM, NPSR antagonist inconclusive
O=C(CCc1ccc(S(=O)(=O)NCc2ccccc2)cc1)NCc1cccnc1	ClpP mod 14µM
O=C(OCc1cc(=O)n2nc(C3CCCCC3)sc2n1)c1ccccc1Cl	none (no result: PKM2 activator, IL-2 act, NPSR antagonist)
Cc1ccc(S(=O)(=O)Nc2ccc(-c3nnc(SCC#N)n3C)cc2)cc1	PKM2 activator 20µM
CN(C)c1ccc(-c2nc(-c3cccs3)c(-c3cccs3)[nH]2)cc1	ClpP mod 11µM (no result: PKM2 activator, IL-2 act, NPSR antagonist)
Cc1nn(C(C)(C)C)c(OC(=O)C2CCCC2)c1S(=O)(=O)c1ccccc1	ClpP mod 11µM, NPSR antagonist inconclusive
CCCCn1c(N2CCCC2)nc2c1c(=O)[nH]c(=O)n2C	none (no result: PKM2 activator, ClpP mod, NPSR antagonist)
Cc1ccc(/C=N/N2CCN(Cc3cccc4ccccc34)CC2)s1	none (no result: ClpP mod)
N#Cc1c(NCCN)nc(-c2ccco2)c2c1CCCC2	ClpP mod 8.91µM
CCOC(=O)N1CCN(CC(O)COCc2ccc(Cl)cc2)CC1 (stereo unspecified)	ClpP mod 14µM
CNC(=S)N(Cc1ccco1)Cc1cc2cc(OC)c(OC)cc2[nH]c1=O	none (no result: ClpP mod)
COc1c(Br)cc2c(C)c(C(=O)O)oc2c1Br	none
COc1cc2cc(CN(Cc3cccs3)C(=S)Nc3ccccc3)c(=O)[nH]c2cc1OC	ClpP mod 10µM
COc1cc2c(cc1NC(=O)CSc1nnnn1-c1ccccc1)oc1ccccc12	none
Cc1ccn2c(CNCC3COCCO3)c(C(=O)N3CCCCCC3)nc2c1 (stereo unspecified)	none (no result: NPSR antagonist)
Cc1cn2c(=O)c(S(=O)(=O)NCc3ccc(F)cc3)c(C)nc2s1	ClpP mod 32µM (no result: PKM2 activator, IL-2 act, NPSR antagonist)
Cc1ccc(NC(=O)Cn2c(-c3ccc4c(c3)OCO4)cn(-c3ccccc3)c2=O)cc1C	ClpP mod 28µM (no result: PKM2 activator, IL-2 act, NPSR antagonist)
COC(=O)Nc1ccc(=O)n(Cc2c(Cl)cccc2Cl)c1	ClpP mod 28µM
COc1ccccc1OCC(=O)N1CCC2(CC1)CC(=O)c1ccccc1O2	ClpP mod 22µM (no result: PKM2 activator, NPSR antagonist)
CCc1ccccc1N(CC(=O)N1CCCC1)S(C)(=O)=O	none (no result: NPSR antagonist)
CC1=C(C#N)C(c2cn(-c3ccccc3)nc2-c2cccs2)C(C#N)=C(C)N1	ClpP mod 35.5µM
COCCn1c(SCC(=O)Nc2ccccc2)nc2c1c(=O)[nH]c(=O)n2C	PKM2 activator 6.3µM
CCc1ccc(NC(=S)NC2CC3CCCC(C2)N3Cc2cccs2)cc1 (stereo unspecified)	none
Cc1csc(NC(=O)CSc2nccn2Cc2ccco2)n1	none (no result: NPSR antagonist)
C/C(=N\Nc1ncnc2sc(C)c(C)c12)c1ccccn1	IL-2 act 122 (no result: PKM2 activator, ClpP mod, NPSR antagonist)
COC(=O)Cn1cc(/C=C/c2cc[n+](C)cc2)c2ccccc21	none (no result: NPSR antagonist)
C/C(=N\N=C1/NC(=O)C(C)S1)c1ccc([N+](=O)[O-])cc1 (stereo unspecified)	none
Cc1ccc(-n2c(=S)[nH]c3c(oc4ccccc43)c2=O)cc1C	NPSR antagonist inconclusive
CNC(=S)N(CCc1ccccc1)Cc1cc2cc(OC)c(OC)cc2[nH]c1=O	ClpP mod 35.5µM
CCS(=O)(=O)c1ccc(-c2csc(-c3ccccc3)n2)c(Cl)c1Cl	ClpP mod inconclusive, NPSR antagonist inconclusive
Cc1cccc(-c2nnc(SCC#N)n2C)c1	none
COc1cc2cc(CN(CCc3ccccc3C)C(=S)NCCCN(C)C)c(=O)[nH]c2cc1OC	ClpP mod 14.1µM
Cc1ccc2nc(-c3ccc(NC(=O)CN(c4ccccc4C)S(C)(=O)=O)cc3)sc2c1	ClpP mod 25.1µM
O=C(O)C1CCCCC1C(=O)Nc1ccccc1C(=O)N1CCN(c2ccc(F)cc2)CC1 (stereo unspecified)	none
CCCCN1C=C(C(=O)OC)C(c2ccccc2C(F)(F)F)C(C(=O)OC)=C1	ClpP mod 32µM
Cc1ccc2nc(-c3ccc(NC(=O)COC(=O)c4ccc([N+](=O)[O-])o4)cc3)sc2c1	ClpP mod 28.2µM
CC(Nc1oc(-c2ccco2)nc1C#N)c1ccccc1 (stereo unspecified)	ClpP mod 7.94µM
CC1(C)CC(=O)c2sc(NC(=O)C(C)(C)C)nc2C1	none (no result: ClpP mod)
O=C(NCCc1ccccc1)c1ccc2nc3cc(Cl)ccc3c(=O)n2c1	none (no result: PKM2 activator, NPSR antagonist)
Cc1ccc(SCC(=O)Nc2ccc3oc(-c4ccc(F)cc4)nc3c2)cc1	ClpP mod 3.5µM (no result: PKM2 activator, IL-2 act, NPSR antagonist)
COc1cccc(CNC(=O)Nc2ccc3c(c2)N(C)C(=O)c2ccccc2S3)c1	none (no result: PKM2 activator, IL-2 act, NPSR antagonist)
O=C(COC(=O)c1ccc(CO)cc1)c1ccc(S(=O)(=O)N2CCCCC2)cc1	none (no result: PKM2 activator, NPSR antagonist)
COc1cc(OC)cc(C(=O)NCCc2csc(-c3ccc(C(F)(F)F)cc3)n2)c1	ClpP mod 32µM (no result: PKM2 activator, IL-2 act, NPSR antagonist)
COC(=O)c1sc2cnccc2c1N	ClpP mod 14µM
N#Cc1nc(-c2ccco2)oc1NCCN1CCOCC1	ClpP mod 13µM
CCCn1cnc2cc(NCc3cccc(OC)c3)ccc21	ClpP mod 28.2µM
COC(=O)c1ccccc1NC(=S)NC(=O)COc1ccc(C(C)C)cc1	none
O=c1cc(/C=C/c2ccccc2)oc2ccccc12	ClpP mod inconclusive, NPSR antagonist 5µM
O=S(=O)(Nc1nccs1)c1ccc(NS(=O)(=O)c2c(F)cc(F)c(Cl)c2F)cc1	none (no result: PKM2 activator, NPSR antagonist)
CCN1CCN(C(=O)CS(=O)(=O)Cc2nc(-c3cccc(OC)c3)oc2C)CC1	none (no result: NPSR antagonist)
COc1ccc(C(=O)Nc2ccc3nc(SCc4ccc(C)cc4)sc3c2)cc1	ClpP mod 25.1µM (no result: PKM2 activator, IL-2 act, NPSR antagonist)
CC(C)CC(=O)Nc1nc(-c2ccc(S(=O)(=O)N3CCOCC3)cc2)cs1	ClpP mod 32µM (no result: NPSR antagonist)
CCc1ccccc1Nc1ccc(C(=O)O)cc1N	ClpP mod 28µM
